Data reported in ChEMBL document CHEMBL1961873, “Compounds: GSK PKIS; Assays: Nanosyn kinase panel” (2012).

Target: Tyrosine-protein kinase receptor UFO (Homo sapiens) (UniProt P30530)
Conditions: at 1 µM

Sequence of Tyrosine-protein kinase receptor UFO (Homo sapiens) (P30530 whole entry): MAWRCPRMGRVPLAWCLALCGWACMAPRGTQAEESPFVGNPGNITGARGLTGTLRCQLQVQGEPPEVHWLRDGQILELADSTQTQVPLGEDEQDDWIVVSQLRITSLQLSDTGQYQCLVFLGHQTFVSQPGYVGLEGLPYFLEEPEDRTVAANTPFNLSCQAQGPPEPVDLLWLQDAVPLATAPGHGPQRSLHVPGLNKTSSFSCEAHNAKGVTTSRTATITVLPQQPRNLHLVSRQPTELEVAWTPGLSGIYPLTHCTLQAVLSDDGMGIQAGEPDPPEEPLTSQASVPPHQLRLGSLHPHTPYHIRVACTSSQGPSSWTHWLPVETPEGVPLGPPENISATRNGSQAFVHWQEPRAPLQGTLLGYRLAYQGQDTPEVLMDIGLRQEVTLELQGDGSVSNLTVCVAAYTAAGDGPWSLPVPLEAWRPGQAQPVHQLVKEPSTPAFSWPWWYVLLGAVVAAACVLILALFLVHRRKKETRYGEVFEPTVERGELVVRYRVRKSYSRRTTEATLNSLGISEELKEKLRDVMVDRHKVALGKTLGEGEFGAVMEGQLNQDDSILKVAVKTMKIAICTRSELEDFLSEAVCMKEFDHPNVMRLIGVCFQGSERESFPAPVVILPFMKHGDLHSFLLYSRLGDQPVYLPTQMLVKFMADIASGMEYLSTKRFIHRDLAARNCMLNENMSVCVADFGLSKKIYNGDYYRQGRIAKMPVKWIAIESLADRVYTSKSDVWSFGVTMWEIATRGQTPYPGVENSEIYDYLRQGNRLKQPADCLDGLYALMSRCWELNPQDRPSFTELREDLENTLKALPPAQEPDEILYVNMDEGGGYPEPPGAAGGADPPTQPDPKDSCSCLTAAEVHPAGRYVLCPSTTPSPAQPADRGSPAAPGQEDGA

Q: For `CN(C)c1ccc2c(c1)/C(=C/Nc1ccc(S(N)(=O)=O)cc1)C(=O)N2`, which inhibition is on record?
A: 14.8%

Q: For `CN(c1ccc(NC(=O)Nc2c(Cl)cccc2Cl)cc1)c1ccnc(Nc2cccc(CS(C)(=O)=O)c2)n1`, which inhibition is on record?
A: 28.6%

Q: Which inhibition does the source give for `Fc1ccc(-c2c(-c3ccncc3)nc3n2CCS3)cc1` here?
A: -2.08%

Q: `N#Cc1ccc(Oc2nccc(-c3c(-c4ccc(F)cc4)ncn3C3CCNCC3)n2)cc1` was tested. Which inhibition did it give?
A: -3.22%

Q: `CN1CCN(CCCNc2nc3ccc(Oc4ccc(NC(=O)Nc5cc(C(F)(F)F)ccc5F)cc4)cc3[nH]2)CC1` was tested. Which inhibition did it give?
A: 27.5%

Q: `COc1cc(Nc2ncc(-c3ccccc3)o2)cc(OC)c1OC` was tested. Which inhibition did it give?
A: -1.68%

Q: For `COc1cc2ncn(-c3cc(OCc4cccs4)c(C(N)=O)s3)c2cc1OC`, which inhibition is on record?
A: 1.31%

Q: `COc1cc2ncn(-c3cc(OCc4ccccc4C(F)(F)F)c(C(C)=O)s3)c2cc1OC` was tested. Which inhibition did it give?
A: -1.92%

Q: For `CN(C)CCCNc1nccc(-c2c(-c3ccc(F)cc3)nn3cc(C(F)(F)F)ccc23)n1`, which inhibition is on record?
A: 3.68%

Q: `c1ccc(Oc2ccc(Nc3ncc(-c4ccccc4)o3)cc2)cc1` was tested. Which inhibition did it give?
A: -0.31%

Q: With `Fc1ccc(-c2ncn(CCCN3CCOCC3)c2-c2ccncc2)cc1` as the compound, how does the inhibition read?
A: 1.84%

Q: For `COc1ccc2cc(-c3c(-c4ccncc4)nc(-c4ccc([S+](C)[O-])cc4C)n3C)ccc2c1` (stereo not drawn), which inhibition is on record?
A: 1.82%

Q: With `CS(=O)(=O)CCNCc1cc(-c2cc3c(Nc4ccc(OCc5cccc(F)c5)c(Cl)c4)ncnc3s2)cs1` as the compound, how does the inhibition read?
A: -6.81%

Q: Which inhibition does the source give for `O=C1Nc2ccc(I)cc2C1=Cc1cc(Br)c(O)c(Br)c1` here?
A: -7.49%

Q: How did the inhibition turn out when `CCc1cccc(CC)c1/C=C/c1cncc(C(=O)NC)c1` was run?
A: -1.28%

Q: How did the inhibition turn out when `Fc1ccc(-c2ncn(C3CCNCC3)c2-c2ccnc(Oc3ccc(Oc4ccccc4)cc3)n2)cc1` was run?
A: -7.71%

Q: With `COc1ccc(C2=C(N3CCc4ccccc43)C(=O)NC2=O)cc1` as the compound, how does the inhibition read?
A: -4.91%

Q: Which inhibition does the source give for `O=C1Nc2ccccc2/C1=C/Nc1ccc(-n2cncn2)cc1` here?
A: -3.55%

Q: For `O=C(Nc1n[nH]c2cc(-c3cc(F)ccc3F)ccc12)C1CC1`, which inhibition is on record?
A: -2.71%

Q: For `CCN(CC)Cc1ccc(Nc2nccc(-c3cnn4ncccc34)n2)cc1`, which inhibition is on record?
A: 16.3%

Q: With `CCc1ccc(Oc2nccc(-c3c(-c4ccc(F)cc4)ncn3C3CCNCC3)n2)cc1` as the compound, how does the inhibition read?
A: -3.44%

Q: For `O=C(Nc1n[nH]c2nc(-c3ccco3)ccc12)C1CC1`, which inhibition is on record?
A: 5.23%

Q: Which inhibition does the source give for `NC(=O)Cc1ccccc1Oc1nccc(-c2c(-c3ccc(F)cc3)ncn2C2CCNCC2)n1` here?
A: 1.68%

Q: `CCc1nccc2c1nc(-c1nonc1N)n2CC` was tested. Which inhibition did it give?
A: 2.17%

Q: How did the inhibition turn out when `NC(=O)c1cc(-c2ccncc2)cc(-c2ccccc2)c1N` was run?
A: -6.8%

Q: Which inhibition does the source give for `COc1ccc(-c2ccc3c(NC(=O)C4CC4)n[nH]c3n2)cc1` here?
A: -2.35%

Q: `COC(=O)Nc1nc2ccc(Sc3ccc(NC(=O)Nc4cc(C(F)(F)F)ccc4F)cc3)cc2[nH]1` was tested. Which inhibition did it give?
A: 10.9%

Q: For `Fc1ccc(-c2ncn(C3CCNCC3)c2-c2ccnc(Oc3ccc(F)c(F)c3)n2)cc1`, which inhibition is on record?
A: -4.58%

Q: `O=C(Nc1n[nH]c2nc(-c3ccc(O)cc3)c(Br)cc12)C1CC1` was tested. Which inhibition did it give?
A: -7.01%

Q: How did the inhibition turn out when `Cc1ccc(NC(=O)c2ccoc2)cc1-c1ccc(C(=O)NCC2CC2)cc1` was run?
A: -2.93%

Q: For `COc1cc(N2CCN(C(C)C)CC2)ccc1Nc1nc(Nc2ccc(F)cc2C(=O)NC[C@@H](O)CO)c2cc[nH]c2n1`, which inhibition is on record?
A: 7.75%

Q: For `CCS(=O)(=O)c1ccc(OC)c(Nc2ncc(-c3cccc(-c4ccccc4F)c3)o2)c1`, which inhibition is on record?
A: 2.28%

Q: For `NS(=O)(=O)c1ccc(N/N=C2\C(=O)Nc3ccc(-c4cnco4)cc32)cc1`, which inhibition is on record?
A: -1.27%

Q: Which inhibition does the source give for `C[C@@H](Oc1cc(-n2cnc3ccc(OC4CCN(C)CC4)cc32)sc1C(N)=O)c1ccccc1Cl` here?
A: -3.62%

Target: Tyrosine-protein kinase Blk (Homo sapiens) (UniProt P51451);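 further: reported value is the mean percent inhibition of BLK kinase activity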
Sequence (P51451 2-505 limits assumed): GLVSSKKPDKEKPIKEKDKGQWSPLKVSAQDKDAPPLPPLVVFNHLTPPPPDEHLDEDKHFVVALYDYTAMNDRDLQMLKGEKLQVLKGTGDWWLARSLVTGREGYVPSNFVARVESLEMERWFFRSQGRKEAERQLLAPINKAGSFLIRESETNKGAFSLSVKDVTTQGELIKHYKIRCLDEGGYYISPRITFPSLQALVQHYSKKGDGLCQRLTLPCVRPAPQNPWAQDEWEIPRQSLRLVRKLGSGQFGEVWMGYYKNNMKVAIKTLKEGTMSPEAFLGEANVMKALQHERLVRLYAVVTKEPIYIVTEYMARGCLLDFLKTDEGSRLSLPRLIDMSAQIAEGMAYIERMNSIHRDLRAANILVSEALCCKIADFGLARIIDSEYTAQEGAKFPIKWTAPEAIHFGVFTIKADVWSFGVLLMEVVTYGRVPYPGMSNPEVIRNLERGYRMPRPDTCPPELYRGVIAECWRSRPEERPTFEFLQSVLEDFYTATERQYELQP
Conditions: at 0.1 µM

Q: How did the inhibition turn out when `CN(C)c1ccc2c(c1)/C(=C/Nc1ccc(S(N)(=O)=O)cc1)C(=O)N2` was run?
A: 2.29%

Q: How did the inhibition turn out when `CN(c1ccc(NC(=O)Nc2c(Cl)cccc2Cl)cc1)c1ccnc(Nc2cccc(CS(C)(=O)=O)c2)n1` was run?
A: 37.2%

Q: `Fc1ccc(-c2c(-c3ccncc3)nc3n2CCS3)cc1` was tested. Which inhibition did it give?
A: -2.78%

Q: `N#Cc1ccc(Oc2nccc(-c3c(-c4ccc(F)cc4)ncn3C3CCNCC3)n2)cc1` was tested. Which inhibition did it give?
A: 2.21%

Q: How did the inhibition turn out when `CN1CCN(CCCNc2nc3ccc(Oc4ccc(NC(=O)Nc5cc(C(F)(F)F)ccc5F)cc4)cc3[nH]2)CC1` was run?
A: -2.37%

Q: How did the inhibition turn out when `COc1cc(Nc2ncc(-c3ccccc3)o2)cc(OC)c1OC` was run?
A: 4.17%

Q: Which inhibition does the source give for `COc1cc2ncn(-c3cc(OCc4cccs4)c(C(N)=O)s3)c2cc1OC` here?
A: 0.4%

Q: `COc1cc2ncn(-c3cc(OCc4ccccc4C(F)(F)F)c(C(C)=O)s3)c2cc1OC` was tested. Which inhibition did it give?
A: 3.79%

Q: For `CN(C)CCCNc1nccc(-c2c(-c3ccc(F)cc3)nn3cc(C(F)(F)F)ccc23)n1`, which inhibition is on record?
A: -1.5%

Q: For `c1ccc(Oc2ccc(Nc3ncc(-c4ccccc4)o3)cc2)cc1`, which inhibition is on record?
A: 1.93%

Q: How did the inhibition turn out when `Fc1ccc(-c2ncn(CCCN3CCOCC3)c2-c2ccncc2)cc1` was run?
A: -0.04%

Q: `COc1ccc2cc(-c3c(-c4ccncc4)nc(-c4ccc([S+](C)[O-])cc4C)n3C)ccc2c1` (stereo not drawn) was tested. Which inhibition did it give?
A: -0.17%

Q: Which inhibition does the source give for `CS(=O)(=O)CCNCc1cc(-c2cc3c(Nc4ccc(OCc5cccc(F)c5)c(Cl)c4)ncnc3s2)cs1` here?
A: 2.61%

Q: `O=C1Nc2ccc(I)cc2C1=Cc1cc(Br)c(O)c(Br)c1` was tested. Which inhibition did it give?
A: 1.48%

Q: Which inhibition does the source give for `CCc1cccc(CC)c1/C=C/c1cncc(C(=O)NC)c1` here?
A: 2.14%

Q: How did the inhibition turn out when `Fc1ccc(-c2ncn(C3CCNCC3)c2-c2ccnc(Oc3ccc(Oc4ccccc4)cc3)n2)cc1` was run?
A: 3.8%

Q: Which inhibition does the source give for `COc1ccc(C2=C(N3CCc4ccccc43)C(=O)NC2=O)cc1` here?
A: 3.71%

Q: How did the inhibition turn out when `O=C1Nc2ccccc2/C1=C/Nc1ccc(-n2cncn2)cc1` was run?
A: 3.13%

Q: Which inhibition does the source give for `O=C(Nc1n[nH]c2cc(-c3cc(F)ccc3F)ccc12)C1CC1` here?
A: 1.38%

Q: With `CCN(CC)Cc1ccc(Nc2nccc(-c3cnn4ncccc34)n2)cc1` as the compound, how does the inhibition read?
A: -0.3%

Q: How did the inhibition turn out when `CCc1ccc(Oc2nccc(-c3c(-c4ccc(F)cc4)ncn3C3CCNCC3)n2)cc1` was run?
A: 2.31%

Q: For `O=C(Nc1n[nH]c2nc(-c3ccco3)ccc12)C1CC1`, which inhibition is on record?
A: 0.69%

Q: How did the inhibition turn out when `NC(=O)Cc1ccccc1Oc1nccc(-c2c(-c3ccc(F)cc3)ncn2C2CCNCC2)n1` was run?
A: 1.46%

Q: Which inhibition does the source give for `CCc1nccc2c1nc(-c1nonc1N)n2CC` here?
A: 0.44%

Q: `NC(=O)c1cc(-c2ccncc2)cc(-c2ccccc2)c1N` was tested. Which inhibition did it give?
A: 3.86%

Q: With `COc1ccc(-c2ccc3c(NC(=O)C4CC4)n[nH]c3n2)cc1` as the compound, how does the inhibition read?
A: 1.52%

Q: Which inhibition does the source give for `COC(=O)Nc1nc2ccc(Sc3ccc(NC(=O)Nc4cc(C(F)(F)F)ccc4F)cc3)cc2[nH]1` here?
A: 0.49%

Q: How did the inhibition turn out when `Fc1ccc(-c2ncn(C3CCNCC3)c2-c2ccnc(Oc3ccc(F)c(F)c3)n2)cc1` was run?
A: -1.88%

Q: Which inhibition does the source give for `O=C(Nc1n[nH]c2nc(-c3ccc(O)cc3)c(Br)cc12)C1CC1` here?
A: 4.29%

Q: With `Cc1ccc(NC(=O)c2ccoc2)cc1-c1ccc(C(=O)NCC2CC2)cc1` as the compound, how does the inhibition read?
A: 1.47%

Q: `COc1cc(N2CCN(C(C)C)CC2)ccc1Nc1nc(Nc2ccc(F)cc2C(=O)NC[C@@H](O)CO)c2cc[nH]c2n1` was tested. Which inhibition did it give?
A: -1.34%

Q: How did the inhibition turn out when `CCS(=O)(=O)c1ccc(OC)c(Nc2ncc(-c3cccc(-c4ccccc4F)c3)o2)c1` was run?
A: 8.74%

Q: For `NS(=O)(=O)c1ccc(N/N=C2\C(=O)Nc3ccc(-c4cnco4)cc32)cc1`, which inhibition is on record?
A: -1.23%

Q: For `C[C@@H](Oc1cc(-n2cnc3ccc(OC4CCN(C)CC4)cc32)sc1C(N)=O)c1ccccc1Cl`, which inhibition is on record?
A: -0.86%
